Laboratory results published in PubChem BioAssay AID1159580 (chemical genetic matrix, 2015).
Screen size: about 5,500 compounds; about 2,000 (36%) were called active. Inconclusive results (about 18%) are left out. Cut-off read from the data, not from the text of the source: active = normalized growth mostly below about 0.91 (no sharp cut-off); inconclusive = no clear call, values can overlap the other calls; inactive = mostly above about 0.92. This is one part of the list.

Test: chemical genetic growth profiling, strain panel (AID 1159580);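 note: tested at 20 µM; growth read once vehicle control cultures reached saturation at 30 °C; 1 = growth at the plate median or of vehicle wells; lower values mean less growth of the strain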
Conditions: S. cerevisiae deletion strains, growth OD

Measured: normalized growth

O=c1[nH]c(=O)n([C@H]2C[C@H](O)[C@@H](CO)O2)cc1Br
inactive: locus YAL013W, strain DEP1, stronger effect = lower value 1 | locus YAL040C, strain CLN3, stronger effect = lower value 1.08 | locus YDR363W, strain ESC2, stronger effect = lower value 1.01 | locus YER002W, strain NOP16, stronger effect = lower value 1.01 | locus YNL175C, strain NOP13, stronger effect = lower value 1 | locus YNL197C, strain WHI3, stronger effect = lower value 1 | locus YNL224C, strain SQS1, stronger effect = lower value 1 | locus YNL322C, strain KRE1, stronger effect = lower value 1.02 | locus YOR083W, strain WHI5 (second series), stronger effect = lower value 0.991
